Test [1] can be described thus: Primary qHTS for small molecule stabilizers of the endoplasmic reticulum resident proteome: Secreted ER Calcium Modulated Protein (SERCaMP) assay (AID 1508630). Note: % is set by controls: 0 for no effect and ±100 for the full control effect. Summed up: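 The SH-SY5Y reporter protocol was run at 3 concentrations up to 38.3 uM (primary) or 11 concentrations (follow-up): 16 h compound, 100 nM thapsigargin for 4 h, then extracellular luciferase luminescence.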
Background: In qHTS, concentration-response curves come from the screen itself.

Test [2] deals with Lysosomal acid glucosylceramidase (Homo sapiens) (UniProt P04062). Kind of test: Glucocerebrosidase-p2 (AID 348; in the data active = potency below about 10 µM; note: potency is the fitted concentration of half-maximal effect). The following applies: purified GBA, blue fluorogenic substrate, 40 min. Summed up:
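Normal human glucocerebrosidase (0.2 nM) with blue fluorogenic substrate (80 uM final) in citrate/phosphate pH 5.9 with 10mM sodium taurocholate, 0.01% tween-20; 40 min RT, NaOH/glycine stop; fluorescence Ex 365/Em 440; AC50 from a titration from 0.6 nM upwards.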

The nature of test [3]: AP1 Signaling Pathway (AID 357; active = well fitted curve in either direction with a large enough effect, not every such curve was filed as active;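 note: ME-180 reporter cells stimulated with EGF at its EC50 level; % is set by controls: 0 for no effect and ±100 for the full control effect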). The following applies: ME-180 AP-1-bla reporter, EGF-induced, beta-lactamase ratio, 5 h; at 7.69 µM (top of the series) unless noted. Summed up:
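Modulation of EGF-driven AP-1 transcription was assessed with a beta-lactamase reporter in ME-180 cells. Compound and EC50 EGF were co-incubated 5 hours at 37 °C before 2.5-hour CCF4 loading at room temperature and dual-emission reading.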

A short description of test [4]: NFAT Signaling Pathway (AID 444; active = well fitted curve in either direction with a large enough effect, not every such curve was filed as active;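 note: carbachol stimulus at about its EC50 of 1 µM final; % is set by controls: 0 for no effect and ±100 for the full control effect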). Conditions: Jurkat NFAT-bla M1, carbachol, beta-lactamase ratio, 5 h; at 7.69 µM (top of the series) unless noted. Summed up: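 Jurkat cells with NFAT-driven β-lactamase reporter and co-expressed M1 receptor, stimulated with carbachol (final 1 uM, ~EC50), compound titration, 5 h at 37 °C. CCF4 loaded 1 h at RT; 460/530 nm ratio gave %activity and AC50.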

The nature of test [5]: Stat Signaling Pathway (AID 446; active = well fitted curve in either direction with a large enough effect, not every such curve was filed as active;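 note: ME-180 cervical cancer cells given 40 pM IL-6 alongside compound; SIE-controlled beta-lactamase reporter measured as 460/530 nm FRET emission ratio; % is set by controls: 0 for no effect and ±100 for the full control effect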). The following applies: ME-180 (cervical carcinoma) SIE beta-lactamase reporter, IL-6 stimulated, 5 h; at 7.69 µM (top of the series) unless noted. An outline of the steps:
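Compound effects on IL-6-induced STAT reporter activity were measured in ME-180 cells. After overnight culture, cells were co-treated with 40 pM IL-6 for 5 hrs before beta-lactamase substrate loading at room temperature.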

In test [6] the target is Glucocorticoid receptor (Homo sapiens) (UniProt P04150). Kind of test: GR-GFP Redistribution (AID 450;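 active = compounds whose dose series gives a full or clear partial fitted curve of increased nuclear translocation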; note: potency is the fitted concentration of half-maximal effect). Conditions: U2OS GR-GFP nuclear translocation, laser cytometry, 2 h.
Chain of Glucocorticoid receptor (Homo sapiens) (P04150 whole entry, looked up, the tested form may be a part): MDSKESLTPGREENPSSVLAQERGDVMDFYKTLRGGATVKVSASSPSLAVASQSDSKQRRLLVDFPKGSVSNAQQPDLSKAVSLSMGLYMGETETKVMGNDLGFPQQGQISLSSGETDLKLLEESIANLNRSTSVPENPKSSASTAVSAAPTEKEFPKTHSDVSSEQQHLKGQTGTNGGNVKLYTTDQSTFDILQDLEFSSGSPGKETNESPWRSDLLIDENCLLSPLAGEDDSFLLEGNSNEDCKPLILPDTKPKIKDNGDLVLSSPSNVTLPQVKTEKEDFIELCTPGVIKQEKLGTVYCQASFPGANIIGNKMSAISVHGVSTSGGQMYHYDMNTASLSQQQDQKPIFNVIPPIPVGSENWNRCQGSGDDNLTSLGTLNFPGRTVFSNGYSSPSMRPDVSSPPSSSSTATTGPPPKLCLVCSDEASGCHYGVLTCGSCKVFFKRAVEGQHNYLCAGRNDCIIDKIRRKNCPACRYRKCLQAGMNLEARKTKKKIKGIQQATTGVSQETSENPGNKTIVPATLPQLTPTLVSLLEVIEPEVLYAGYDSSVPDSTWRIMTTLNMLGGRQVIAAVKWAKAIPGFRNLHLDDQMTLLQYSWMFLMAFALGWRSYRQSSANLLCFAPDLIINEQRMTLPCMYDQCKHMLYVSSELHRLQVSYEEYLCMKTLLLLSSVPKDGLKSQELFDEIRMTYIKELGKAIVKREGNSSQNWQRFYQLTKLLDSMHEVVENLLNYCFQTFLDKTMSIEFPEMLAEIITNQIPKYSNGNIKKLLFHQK
Test [7] has the same target. Kind of test: GR-EFC Redistribution (AID 451; calls by dose curve; note: potency is the fitted concentration of half-maximal effect). The following applies: CHO-K1 GR-EFC translocation, beta-gal luminescence, 2 h. Summed up: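 CHO-K1 cells expressing nuclear EA and GR-ED fragments of b-gal; compounds titrated up to 46 uM final, 2 h at 37 C. GR nuclear translocation read as complemented b-gal luminescence after 1 h RT detection.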
Test [8] concerns the target Mitogen-activated protein kinase 10 (Mus musculus) (UniProt Q61831). The test is described as follows: JNK3 AlphaScreen Assay (AID 530; active = well fitted curve in either direction with a large enough effect, not every such curve was filed as active). An outline of the steps:
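Activity was read by AlphaScreen after JNK3-containing HepG2 lysate (cytokine pre-activated) phosphorylated biotinylated GST-cJun with 10 uM ATP at room temperature. Phospho-Ser73 cJun antibody with Protein-A acceptor beads provided detection.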

A short description of test [9]: qHTS Assay for Lipid Storage Modulators (AID 1519; calls by dose curve). Conditions: Drosophila S3 cells, BODIPY lipid droplet/cell ratio, laser cytometry, cells loaded with oleic acid; for activity change, negative = inhibition: at 57.5 µM (top of the series). An outline of the steps:
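Cells seeded at 5,000 per well were treated with compounds over a concentration series and loaded with oleic acid (400 uM, as added). Lipid droplet fluorescence (488 nm excitation, 500-530 nm channel) was read by laser-scanning cytometry and normalized to 20 uM Triacsin C.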

The target of test [10] is Rap guanine nucleotide exchange factor 3 (Homo sapiens) (UniProt O95398). Kind of test: Confirmatory qHTS for antagonist of cAMP-regulated guanine nucleotide exchange factor 3 (EPAC1) (AID 1645880).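 Note: plate controls were DMSO only for no effect and full effect of the ATA control for full effect; nearly all actives have a fitted effect of over 55% in size.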 An outline of the steps:
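Released BODIPY-GDP fluoresces less than Rap1-bound BODIPY-GDP; the signal is followed at 480/540 nm at 5-min intervals over 30 min, after 5 min at room temperature. Reactions contain 100 nM EPAC1, 250 nM RAP1B-BODIPY-GDP and 50 uM GDP; results are normalized to ATA and DMSO.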

Test [11] shares this target. Kind of test: Confirmatory qHTS for agonist of cAMP-regulated guanine nucleotide exchange factor 3 (EPAC1) (AID 1645881).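 Note: EPAC1 catalysed release of BODIPY-GDP from Rap1B seen as fluorescence loss; 100% = effect of cAMP agonist control; nearly all actives have a fitted effect of over 75% in size.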
For test [12], the target named is Rap guanine nucleotide exchange factor 4 (Homo sapiens) (UniProt Q8WZA2). Kind of test: Confirmatory qHTS for antagonist of cAMP-regulated guanine nucleotide exchange factor 4 (EPAC2) (AID 1645885). Note: % is set by controls: 0 for no effect and ±100 for the full control effect; nearly all actives have a fitted effect of over 25% in size.
Chain of Rap guanine nucleotide exchange factor 4 (Homo sapiens) (Q8WZA2 whole entry, looked up): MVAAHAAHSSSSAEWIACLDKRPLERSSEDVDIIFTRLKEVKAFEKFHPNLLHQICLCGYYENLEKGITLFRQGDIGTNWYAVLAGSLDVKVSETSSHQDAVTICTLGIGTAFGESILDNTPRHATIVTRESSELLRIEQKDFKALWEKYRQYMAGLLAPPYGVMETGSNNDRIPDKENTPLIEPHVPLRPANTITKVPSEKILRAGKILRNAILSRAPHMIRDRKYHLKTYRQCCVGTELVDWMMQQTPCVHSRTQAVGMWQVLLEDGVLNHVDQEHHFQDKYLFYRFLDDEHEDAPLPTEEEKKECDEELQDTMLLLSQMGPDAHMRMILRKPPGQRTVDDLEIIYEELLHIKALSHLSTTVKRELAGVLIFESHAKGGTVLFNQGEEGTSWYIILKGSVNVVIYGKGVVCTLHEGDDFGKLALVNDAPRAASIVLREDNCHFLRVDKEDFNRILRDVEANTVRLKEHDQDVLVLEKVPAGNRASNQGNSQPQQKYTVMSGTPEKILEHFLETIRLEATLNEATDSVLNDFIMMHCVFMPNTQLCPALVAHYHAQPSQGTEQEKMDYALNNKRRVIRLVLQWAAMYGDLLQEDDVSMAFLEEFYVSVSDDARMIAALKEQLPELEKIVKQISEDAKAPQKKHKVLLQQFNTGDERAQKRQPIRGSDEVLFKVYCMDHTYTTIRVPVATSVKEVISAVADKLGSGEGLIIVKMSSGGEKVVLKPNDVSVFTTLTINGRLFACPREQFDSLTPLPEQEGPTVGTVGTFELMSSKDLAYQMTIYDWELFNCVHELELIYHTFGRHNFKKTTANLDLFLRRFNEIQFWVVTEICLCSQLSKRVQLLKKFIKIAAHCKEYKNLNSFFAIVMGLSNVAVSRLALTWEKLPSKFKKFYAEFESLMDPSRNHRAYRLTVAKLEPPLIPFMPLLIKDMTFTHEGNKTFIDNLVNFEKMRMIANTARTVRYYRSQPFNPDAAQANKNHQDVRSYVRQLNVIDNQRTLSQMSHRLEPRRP
For test [13], the target named is Cytochrome P450 1A2 (Homo sapiens) (UniProt P05177). Kind of test: p450-cyp1a2 (AID 410; calls by dose curve; note: potency is the fitted concentration of half-maximal effect;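 for activity change, negative = inhibition: -100% = full effect of reference inhibitor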). An outline of the steps: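 O-Demethylation of luciferin 6' methyl ether by human CYP1A2 is monitored as luciferase luminescence. Substrate sits at Km (100uM); enzyme is 20nM. Values are scaled to 57 uM furafylline as maximal inhibition.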
Chain of Cytochrome P450 1A2 (Homo sapiens) (P05177 whole entry, looked up): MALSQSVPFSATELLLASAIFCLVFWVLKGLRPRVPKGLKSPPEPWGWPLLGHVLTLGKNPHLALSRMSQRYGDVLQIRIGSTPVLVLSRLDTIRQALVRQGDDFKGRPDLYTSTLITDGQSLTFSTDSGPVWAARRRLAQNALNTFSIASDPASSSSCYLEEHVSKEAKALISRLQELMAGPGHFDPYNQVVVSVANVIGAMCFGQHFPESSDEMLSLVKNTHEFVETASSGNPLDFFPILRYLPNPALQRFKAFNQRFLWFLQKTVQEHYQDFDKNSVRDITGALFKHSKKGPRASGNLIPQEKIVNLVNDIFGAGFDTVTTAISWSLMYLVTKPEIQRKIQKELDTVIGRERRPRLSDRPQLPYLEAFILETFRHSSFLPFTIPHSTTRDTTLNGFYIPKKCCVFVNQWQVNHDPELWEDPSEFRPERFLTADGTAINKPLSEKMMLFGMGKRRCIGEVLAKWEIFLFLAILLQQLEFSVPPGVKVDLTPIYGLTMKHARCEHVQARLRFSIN
For test [14], the target named is 3',5'-cyclic-AMP phosphodiesterase 4B (Homo sapiens) (UniProt Q07343). The test is described as follows: qHTS Assay for Inhibitors of PDE-IV (AID 607; active = well fitted activation curve with a large enough effect in the main read-out, with a control signal flat, not every such curve was filed as active; note: % of control where 0% means no effect). An outline of the steps:
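ACTOne HEK293 cells carry a modified cAMP-gated CNG channel and express endogenous PDE4; plated 1000 cells/well, compounds up to 22.9 uM final. Membrane-potential dye fluorescence (ex 535/em 590) was read; parental cells received 10 uM forskolin + 100 uM RO 20-1724.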

In test [15] the target is Cytochrome P450 3A4 (Homo sapiens) (UniProt P08684). The test is described as follows: qHTS Assay for Activators of Cytochrome P450 3A4 (AID 885). Note: nearly all actives have a fitted effect of over 65% in size. Note: potency is the fitted concentration of half-maximal effect. Summed up: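 CYP3A4 activity: Luciferin-PPXE O-dealkylation, 25uM substrate, 200mM KPO4, RT throughout. Read-out is luciferase luminescence; higher values reflect activation.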
For test [16], the target named is Dual specificity protein kinase CLK4 (Homo sapiens) (UniProt Q9HAZ1). Kind of test: qHTS Assay for Inhibitors of CDC-like Kinase 4 (ADP-Glo Assay) (AID 1771). Note: % is set by controls: 0 for no effect and ±100 for the full control effect; nearly all actives have a fitted effect of over 70% in size. Summed up:
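Compounds are pin-transferred onto substrate mix (100 uM RS peptide, 1 uM ATP), then 25 nM Clk4 is added. After 1 hr at room temperature, ADP-Glo reagent runs 45 min, detection reagent 30 min, then luminescence is read.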

For test [17] the target is unchanged. Kind of test: qHTS Assay for Inhibitors of CDC-like Kinase 4 (ADP-FP Assay) (AID 1795).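 Note: recombinant human CLK4 phosphorylating RS repeat peptide at 1 µM ATP; % is set by controls: 0 for no effect and ±100 for the full control effect; nearly all actives have a fitted effect of over 60% in size.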 An outline of the steps:
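Inhibition of ADP formation by 6.25 nM Clk4 is measured using 1 uM ATP and 100 uM RS repeat peptide over one hour. Produced ADP displaces a fluorescent tracer from antibody, lowering polarization.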

Test [18] has as its target Ubiquitin carboxyl-terminal hydrolase 1 (Homo sapiens) (UniProt O94782). The test is described as follows: Inhibitors of USP1/UAF1: Pilot qHTS (AID 504865). Note: potency is the fitted concentration of half-maximal effect; nearly all actives have a fitted effect of over 35% in size. Summed up:
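Kinetic fluorescence assay: 1nM USP1/UAF1, 15 min compound preincubation, then 150nM Ub-Rho; 480/540 nm.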

[19] abbreviates: measured here: cell count channel max response.
[20] abbreviates: measured here: lipid channel max response.

Molecules are shown by their SMILES. Records with an inconclusive call do not appear. Active and inactive are the calls of the source. Unless noted, calls come from the whole dose curve; as a rule, active = well fitted curve in the direction sought with a large enough effect; inconclusive = small, poorly fitted or top-dose-only effect, or another doubt; inactive = no such curve, though single readings can be large; an effect the other way counts as inactive or inconclusive.

Here are results for nine molecules from PubChem BioAssay (NCATS).

Chain of 3',5'-cyclic-AMP phosphodiesterase 4B (Homo sapiens) (Q07343 whole entry, looked up): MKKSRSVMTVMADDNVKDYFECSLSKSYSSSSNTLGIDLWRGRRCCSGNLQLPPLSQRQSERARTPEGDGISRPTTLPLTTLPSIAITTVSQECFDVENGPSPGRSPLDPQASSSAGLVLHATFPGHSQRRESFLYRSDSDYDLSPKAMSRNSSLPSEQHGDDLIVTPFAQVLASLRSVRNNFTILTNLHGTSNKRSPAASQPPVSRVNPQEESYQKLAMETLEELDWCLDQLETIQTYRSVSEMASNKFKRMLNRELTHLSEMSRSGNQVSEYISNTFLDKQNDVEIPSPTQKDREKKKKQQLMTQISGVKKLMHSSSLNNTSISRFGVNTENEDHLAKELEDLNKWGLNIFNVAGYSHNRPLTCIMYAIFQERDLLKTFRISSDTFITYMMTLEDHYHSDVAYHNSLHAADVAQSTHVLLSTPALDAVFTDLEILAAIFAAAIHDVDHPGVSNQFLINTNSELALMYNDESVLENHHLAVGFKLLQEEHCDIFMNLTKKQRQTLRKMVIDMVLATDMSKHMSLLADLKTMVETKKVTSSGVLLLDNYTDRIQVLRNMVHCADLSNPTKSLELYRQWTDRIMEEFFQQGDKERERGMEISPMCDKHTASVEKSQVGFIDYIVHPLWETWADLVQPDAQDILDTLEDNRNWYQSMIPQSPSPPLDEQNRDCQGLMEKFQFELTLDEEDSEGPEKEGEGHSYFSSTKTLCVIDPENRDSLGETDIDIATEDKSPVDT
Chain of Lysosomal acid glucosylceramidase (Homo sapiens) (P04062 whole entry, looked up): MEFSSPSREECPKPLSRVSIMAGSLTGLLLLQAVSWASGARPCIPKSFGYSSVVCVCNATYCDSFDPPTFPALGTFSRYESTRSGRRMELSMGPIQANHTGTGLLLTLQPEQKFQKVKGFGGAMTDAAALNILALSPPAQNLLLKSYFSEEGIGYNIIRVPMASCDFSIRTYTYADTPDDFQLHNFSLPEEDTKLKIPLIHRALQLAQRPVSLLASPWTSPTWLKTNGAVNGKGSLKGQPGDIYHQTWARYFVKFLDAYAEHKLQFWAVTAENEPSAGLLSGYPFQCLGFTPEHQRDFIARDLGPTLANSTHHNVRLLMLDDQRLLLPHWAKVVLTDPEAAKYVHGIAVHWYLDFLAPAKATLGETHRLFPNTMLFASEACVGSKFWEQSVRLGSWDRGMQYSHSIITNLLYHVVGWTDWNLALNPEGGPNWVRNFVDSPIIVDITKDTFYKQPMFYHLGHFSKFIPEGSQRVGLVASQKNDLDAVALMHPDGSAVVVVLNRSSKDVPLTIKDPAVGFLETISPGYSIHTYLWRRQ
Chain of Rap guanine nucleotide exchange factor 3 (Homo sapiens) (O95398 whole entry, looked up): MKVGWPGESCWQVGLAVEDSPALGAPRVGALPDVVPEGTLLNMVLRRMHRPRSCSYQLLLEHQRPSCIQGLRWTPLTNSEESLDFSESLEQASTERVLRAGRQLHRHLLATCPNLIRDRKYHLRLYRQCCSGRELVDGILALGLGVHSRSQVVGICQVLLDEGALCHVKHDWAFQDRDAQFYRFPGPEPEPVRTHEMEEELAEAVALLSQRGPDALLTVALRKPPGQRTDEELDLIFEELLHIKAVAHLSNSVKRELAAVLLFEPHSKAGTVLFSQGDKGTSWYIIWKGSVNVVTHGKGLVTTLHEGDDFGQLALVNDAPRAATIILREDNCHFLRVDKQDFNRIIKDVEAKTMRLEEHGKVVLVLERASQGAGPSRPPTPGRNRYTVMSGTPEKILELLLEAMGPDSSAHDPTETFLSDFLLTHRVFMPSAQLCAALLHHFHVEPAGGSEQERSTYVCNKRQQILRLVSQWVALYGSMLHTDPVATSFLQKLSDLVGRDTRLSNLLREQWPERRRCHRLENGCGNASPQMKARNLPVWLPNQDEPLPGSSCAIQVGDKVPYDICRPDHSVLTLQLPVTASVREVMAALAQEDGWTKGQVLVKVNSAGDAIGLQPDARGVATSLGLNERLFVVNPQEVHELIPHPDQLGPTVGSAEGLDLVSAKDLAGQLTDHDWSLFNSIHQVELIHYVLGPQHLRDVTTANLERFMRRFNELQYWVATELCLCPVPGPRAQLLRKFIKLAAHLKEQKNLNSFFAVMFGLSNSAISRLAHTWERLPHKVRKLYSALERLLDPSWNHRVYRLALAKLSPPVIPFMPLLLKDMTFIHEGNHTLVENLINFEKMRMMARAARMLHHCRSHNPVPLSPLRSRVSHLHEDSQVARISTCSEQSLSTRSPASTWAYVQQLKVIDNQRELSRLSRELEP
Chain of Dual specificity protein kinase CLK4 (Homo sapiens) (Q9HAZ1 whole entry, looked up): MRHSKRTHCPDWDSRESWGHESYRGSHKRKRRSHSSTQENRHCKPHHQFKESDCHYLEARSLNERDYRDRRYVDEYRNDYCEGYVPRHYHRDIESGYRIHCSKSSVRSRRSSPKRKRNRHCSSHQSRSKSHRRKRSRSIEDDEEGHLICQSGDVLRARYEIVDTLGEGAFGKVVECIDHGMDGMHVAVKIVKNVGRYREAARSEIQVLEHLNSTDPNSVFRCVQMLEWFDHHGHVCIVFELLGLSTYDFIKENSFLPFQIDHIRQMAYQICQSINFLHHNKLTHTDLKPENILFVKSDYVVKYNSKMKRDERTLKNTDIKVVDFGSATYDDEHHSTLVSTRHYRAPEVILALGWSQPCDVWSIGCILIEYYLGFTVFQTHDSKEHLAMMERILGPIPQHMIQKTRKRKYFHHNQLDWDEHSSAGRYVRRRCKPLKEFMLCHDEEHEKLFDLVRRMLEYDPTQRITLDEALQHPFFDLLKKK

Consider `COc1c2c(cc3c1C(CC(=O)c1c(O)c(OC)c4occc4c1OC)[N+](C)(C)CC3)OCO2` (stereo not drawn), for which the Potency entry in [1] was “inactive”.
In the case of `COc1ccc(/C=C2\NC(=O)[C@@H]3Cc4ccccc4CN3C2=O)cc1`, the Potency result in [1] is “inactive”.
For the molecule `OCC1=CC[N+]2(Cc3ccccc3)CCC(O)[C@@H]12` (stereo partly drawn), the Potency result in test [1] is “inactive”.
Turning to `COCCn1c(=O)c(CCc2ccccc2)nc2cnc(Nc3cccc(OC)c3)nc21`, the Potency was > 11.4 µM (inactive) in test [2], > 9.22 µM (inactive) in test [6] and > 46 µM (inactive) in test [7]. In addition, the activity change, negative = inhibition is 13.2% (inactive) in [3], 5.55% (inactive) in [4] and -3.18% (inactive) in [9]. Moreover, the activity, negative = inhibition in test [5] was 0.869% (inactive). The molecule was classed as inactive in [8] and in test [11]. For the same molecule, the figures for the max response in test [9] (setting [19]) and in test [9] (setting [20]) were 22% and 18.9%, respectively. Further, the Potency result in test [1], in test [10] and in [12] was “inactive” throughout.
For the molecule `C=C1C[C@H](OC(=O)C(C)(O)CCl)C2C(=C)C(=O)O[C@@H]2C2C1C[C@H](O)[C@]2(O)CCl` (stereo partly drawn), the Potency result in test [1] is “inactive”.
Regarding `Cc1noc(C)c1C(=O)N1CCC2(CCN(Cc3ccc(C#N)cc3)CC2)CC1`, the results for the Potency in test [2] and in test [7] were > 11.4 µM (inactive) and > 46 µM (inactive), respectively. The values for the activity change, negative = inhibition in [3] and in test [9] were 22% (inactive) and -1.31% (inactive), respectively. The activity, negative = inhibition in test [5] is 2.67% (inactive). The max response in test [9] (setting [19]) worked out at 9.89%; in test [9] (setting [20]), 10.9%. For the same molecule, the Potency result in [1], in test [10] and in [12] was “inactive” throughout. Moreover, in test [11], the molecule was classed as inactive.
As for `O=C(c1cccc(F)c1)N1CCC2(CC1)CN(c1cccc(-c3ccccc3)c1)C2`, the Potency in [2] was > 11.4 µM (inactive); in test [13], 12.6 µM (active); in test [7] it was > 46 µM (inactive); in test [15] it was 3.16 µM (active). The values for the activity change, negative = inhibition in test [3] and in test [9] were -6.1% (inactive) and -19.2% (inactive), respectively. Moreover, the activity, negative = inhibition in test [5] is -13.4% (inactive). Also, the Potency entry in test [14], in [1], in [10] and in test [12] was “inactive” each time. The max response is -4.49% in test [9] (setting [19]) and -20.8% in [9] (setting [20]). Also, the molecule was classed as inactive in test [11].
On to `COc1cccc(Cn2c(=O)c(-c3cn(C)c4ccccc34)nc3cnc(N4CCNCC4)nc32)c1`, for which the Potency in test [2] was > 11.4 µM (inactive); in test [13] it was 15.8 µM (active); in test [6] it was > 9.22 µM (inactive); in [7], > 46 µM (inactive); in [18], 14.1 µM (active). The Potency entry in test [14], in test [15], in [16], in [17], in [1] and in test [10] was “inactive” each time. In addition, in [12], the Potency entry was “inactive”. In addition, the activity change, negative = inhibition in test [9] is 5.92% (inactive). The max response in [9] (setting [19]) worked out at 13.9%; in test [9] (setting [20]), 20.8%. Also, the outcome in [11] was inactive.
Regarding `COCC(=O)N1CCC2(CC1)CN(c1ccccn1)C2`, the Potency is > 11.4 µM (inactive) in test [2] and > 46 µM (inactive) in test [7]. The activity change, negative = inhibition in [3] was -0.233% (inactive); in test [4] it was 1.7% (inactive); in [9] it was 1.23% (inactive). In addition, the Potency result in [13], in [14], in test [1], in [10] and in test [12] was “inactive” throughout. Further, in test [5], the activity, negative = inhibition was 9.91% (inactive). Besides, the max response in [9] (setting [19]) was 1.59%; in test [9] (setting [20]), 3.63%. For the same molecule, in [11], the molecule was called inactive.
